Test results from ChEMBL document CHEMBL4513141, “CO-ADD screening of NIH (USA) - Clinical Collection” (2021).
Entries with a potency or affinity are not part of this list.

Key:
Staphylococcus aureus = conditions: Concentration 20 uM; ASSAY_TEST Inhibition of Bacterial Growth; detection method Absorption (OD600); MEDIA CAMHB; plate type 384well; NBS; CORNING #3640; time 18 hr
Escherichia coli = conditions: Concentration 20 uM; ASSAY_TEST Inhibition of Bacterial Growth; detection method Absorption (OD600); MEDIA CAMHB; plate type 384well; NBS; CORNING #3640; time 18 hr

Row | SMILES | Inhibition (Staphylococcus aureus) | Inhibition (Escherichia coli)
1 | CCN(CC)CC1CCCCN1CC(=O)N1c2ccccc2C(=O)Nc2cccnc21 (stereo not drawn) [OTENZEPAD] | 7.92% | 5.55%
2 | Cl.NC1CCN(c2cccc(Cl)n2)CC1 | 8.14% | 8.42%
3 | NC(=O)N1c2ccccc2C=Cc2ccccc21 [CARBAMAZEPINE] | 10.71% | -3.33%
4 | O=C([O-])Cc1ccccc1Nc1c(Cl)cccc1Cl.[Na+] [DICLOFENAC SODIUM] |  | 7.01%
5 | Cl.O.OC[C@H]1O[C@@H](n2cnc3c(N[C@H]4CCC[C@@H]4O)ncnc32)[C@@H](O)C1O (stereo partly drawn) | 7.67% | 1.98%
6 | C#C[C@]1(O)CC[C@H]2[C@@H]3[C@H](C)CC4=C(CCC(=O)C4)[C@H]3CC[C@@]21C [TIBOLONE] | 12.93% | 2.02%
7 | COC(=O)C1=C(C)NC(C)=C(C(=O)OCCN(C)Cc2ccccc2)C1c1cccc([N+](=O)[O-])c1.Cl (stereo not drawn) [NICARDIPINE HYDROCHLORIDE] | -1.65% | 2.23%
8 | C[C@H](CS)C(=O)N1CCC[C@H]1C(=O)O [CAPTOPRIL] | -7.06% | 4.92%
9 | Nc1nc(Cl)nc2c1ncn2[C@@H]1O[C@H](CO)[C@@H](O)[C@H]1O | -10.52% | 3.01%
10 | CC(=O)OCC(=O)NCCCOc1cccc(CN2CCCCC2)c1.Cl [ROXATIDINE ACETATE HYDROCHLORIDE] | 9.98% | 5.49%
11 | Nc1ccn([C@H]2CC[C@@H](CO)O2)c(=O)n1 [ZALCITABINE] | 4.24% | -9.44%
12 | CC(=O)O.CC(C)C[C@H](NC(=O)[C@@H](COC(C)(C)C)NC(=O)[C@H](Cc1ccc(O)cc1)NC(=O)[C@H](CO)NC(=O)[C@H](Cc1c[nH]c2ccccc12)NC(=O)[C@H](Cc1c[nH]cn1)NC(=O)[C@H]1CCC(=O)N1)C(=O)N[C@H](CCCNC(=N)N)C(=O)N1CCC[C@@H]1C(=O)NNC(N)=O | 9.86% | 5.78%
13 | CC(=O)OCC(=O)C12OC3(CCCC3)OC1CC1C3CCC4=CC(=O)C=CC4(C)C3(F)C(O)CC12C (stereo not drawn) | 19.97% | 7.38%
14 | Cc1c(C(=O)NN2CCCCC2)nn(-c2ccc(Cl)cc2Cl)c1-c1ccc(I)cc1 | 8.26% | 1.46%
15 | CC1=Nc2ccc(Cl)cc2S(=O)(=O)N1 [DIAZOXIDE] | 9.13% | 5.75%
16 | CC(C)NCC(O)COc1ccc(CCOCC2CC2)cc1.Cl (stereo not drawn) [BETAXOLOL HYDROCHLORIDE] | 7.41% | 0.81%
17 | NC(=O)c1cccnc1 [NIACINAMIDE] | 11.51% | 3.02%
18 | Cl.NC[C@H]1CC[C@H](C(=O)Oc2ccc(CCC(=O)O)cc2)CC1 [CETRAXATE HYDROCHLORIDE] | 14.3% | -0.51%
19 | COc1ccccc1N1CCN(CCCNc2cc(=O)n(C)c(=O)n2C)CC1.Cl [URAPIDIL HYDROCHLORIDE] | 12.2% | 0.81%
20 | CC[C@H]1OC(=O)[C@H](C)C(=O)[C@H](C)[C@@H](O[C@@H]2O[C@H](C)C[C@H](N(C)C)[C@H]2O)[C@](C)(OC)C[C@@H](C)C(=O)[C@H](C)[C@@H]2N(CCCCn3cnc(-c4cccnc4)c3)C(=O)O[C@@]21C | 4.38% | 4.81%
21 | CS(=O)(=O)OCCCCOS(C)(=O)=O [BUSULFAN] | 14.7% | 10.16%
22 | CC(=O)O.CNC(=N)NCCC[C@H](N)C(=O)O [TILARGININE ACETATE] | -13.73% | 6.22%
23 | CCN(CC)CCNC(=O)c1ccc(N)cc1.Cl [PROCAINAMIDE HYDROCHLORIDE] | -10.39% | -0.2%
24 | Nc1ncnc2c1ncn2[C@@H]1O[C@H](CO)C[C@@H]1O.O | 7.37% | 1.02%
25 | COc1ccc(C2CNC(=O)C2)cc1OC1CCCC1 (stereo not drawn) [ROLIPRAM] | 10.42% | 5.39%
26 | O=C1CCC(N2C(=O)c3ccccc3C2=O)C(=O)N1 (stereo not drawn) [THALIDOMIDE] | 9.61% | -2.18%
27 | CCC(C)(C)C(=O)O[C@H]1C[C@@H](C)C=C2C=C[C@H](C)[C@H](CC[C@@H]3C[C@@H](O)CC(=O)O3)[C@H]21 [SIMVASTATIN] |  | 6.01%
28 | CCC(=O)[N-]S(=O)(=O)c1ccc(-c2c(-c3ccccc3)noc2C)cc1.[Na+] [PARECOXIB SODIUM] | 0.13% | 6.4%
29 | C[C@@H]1O[C@@H](OC[C@H]2O[C@@H](Oc3c(-c4ccc(O)c(O)c4)oc4cc(O)cc(O)c4c3=O)[C@H](O)[C@@H](O)[C@@H]2O)[C@H](O)[C@H](O)[C@H]1O [RUTIN] | 17.86% | 2.05%
30 | NS(=O)(=O)c1cc2c(cc1C(F)(F)F)NCNS2(=O)=O [HYDROFLUMETHIAZIDE] | 14.86% | 7.25%
